Our source for the Potency values is PubChem BioAssay (NCATS).

Results filed as inconclusive are left out. A call without a number means that no potency is given here. Active and inactive are the calls of the source. The call rests on the fitted dose curve; in most records, active means well fitted cell-killing curve with a large enough effect; inconclusive means small, poorly fitted or top-dose-only effect; inactive means flat fitted curve, though single readings scatter.
Potency means the concentration at half of the fitted maximal effect.

The nature of the test: Quantitative highthroughput screen to assess conditional lethalithy of P12 Ichikawa cells grown in Human Plasma-Like Medium with dialyzed fetal bovine serum (HPLM+ds) (AID 1963879). Further: nearly all actives have a fitted effect of over 35% in size. The note with it: ATP luminescence, 48 h; Potency: viability; series mostly up to 45.8 µM. An excerpt: Assay Provider: Jason Cantor Ph.D.
Department of Biochemistry
University of Wisconsin-Madison, Madison, WI, USA
Chemical screening studies have identified drug sensitivities across hundreds of cancer cell lines but most putative therapeutics fail to translate. Discovery and development of drug candidates in models that more accurately reflect nutrient levels in human blood is a major challenge. Here we performed high-throughput screens in conventional versus Human Plasma-Like Medium (HPLM) to identify compounds that were "missed" when screening using the artificial culture condition. Sets of conditional anticancer compounds spanned phases of clinical development and included non-oncology drugs were assessed. […] We also traced conditional phenotypes for several chemotherapeutics to availability of HPLM-specific metabolites and confirmed others for compounds whose reported targets are encoded by nonessential genes. Our findings establish generalizable strategies for exploiting conditional lethality in HPLM to reveal therapeutic candidates and mechanisms of action in cancer cells.
Described herein are the results of each viability screens against three cell lines: NOMO1 (an acute myeloid leukemia cell line); P12-Ichikawa (a T-cell acute lymphoblastic leukemia); and SEM (a B-cell ALL). Each assay was screened using 3 different cell culture media: homemade human plasma-Like medium with 10% dialyzed fetal bovine serum (HPLM+ds); RPMI1640 with 10% untreated FBS and 5mM glucose (RPMI+s); and RPMI1640 with 10% dialyzed fetal bovine serum and 5 mM glucose (RPMI+ds).
PROTOCOL TABLE (as described by Inglese J, Shamu CE and Guy RK. 2007)
SEQUENCE No. (e.g., 1, 2, 3, etc.); […] (e.g., Cells, Incubation, Reagent, etc.); VALUE and DESCRIPTION.
1; Cells; 5 uL; white, solid bottom 1536-well Greiner assay plate.
2; Compounds; 23 nL; Kalypsis pin tool (Wako USA) equipped with a 1536-well pin head to transfer to the assay plates.
3; Incubation; 48 hours; 37C incubation.
4; Reagent; 3 uL; CellTiter Glo (Promega).
5; Incubation; 5 min, room temperature
6; Detection; Luminescence, Viewlux PerkinElmer.
NOTES (numbers refer to Sequence numbers above)
1. Briefly, 5 ul of cell reagent was dispensed using a Multidrop Combi Dispenser. The NOMO1 and SEM cells were plated at 500 cells/well and the P12-Ichikawa line at 1000 cells/well.
2. After seeding the cells, 23 nL of MIPE 4.1 library compounds (in DMSO) were added to each plate using a Kalypsys 1536 Pintool dispenser. Bortezomib at final concentration of […] and DMSO were added to each plate as positive and negative controls respectively. For each screen, MIPE 4.1 compounds were added over an eleven-point concentration range […] in 3-fold dilutions.
3. Each plate was covered with a stainless steel gasketed lid to prevent evaporation and incubated for 48 hour at 37C, 95% relative humidity, and 5% CO2.
4-5. Three microliter CellTilter-GloTM luminescent substrate mix (Promega) reagent was added to the assay plate and incubated at room temperature for 5 min.
6. The luminescence signal was measured using a ViewLux (PerkinElmer) multiplate reader with a 2 second exposure time per plate. Data for each compound were normalized as percent viability such that measurements for DMSO and the empty well controls in each plate were defined as 100% and 0%, respectively.
Turning to `NCC1(CC(=O)O)CCCCC1`, the Potency entry is “inactive”.

Regarding `COc1cccc2c1[C@]13CCN(CC4CC4)[C@H](C2)[C@]1(OC)CCC(=O)C3`, the Potency entry is “inactive”.

As for `Cc1cc(SCc2sc(-c3ccc(C(F)(F)F)c(F)c3)nc2C)ccc1OCC(=O)O`, the Potency entry is “inactive”.

On to `c1ccc(CCCN2CCN(CCOC(c3ccccc3)c3ccccc3)CC2)cc1`, for which the Potency entry was “inactive”.

For `C[C@]12CCC(=O)C=C1CC[C@@H]1[C@H]3CC[C@](C)(O)[C@@]3(C)CC[C@@H]12`, the Potency entry was “inactive”.

As to `O=c1[nH]c2ccccc2n1CCCN1CCC(n2c(=O)[nH]c3cc(Cl)ccc32)CC1`, the Potency entry was “inactive”.

As to `O=C(Oc1ccc([N+](=O)[O-])cc1)N1CCC(C(O)(c2ccc3c(c2)OCO3)c2ccc3c(c2)OCO3)CC1`, the Potency is 14.8 µM (active).

As for `CN(C)[C@@H]1C(=O)C(C(N)=O)=C(O)[C@@]2(O)C(=O)C3=C(O)c4c(O)cccc4[C@@](C)(O)[C@H]3C[C@@H]12`, the Potency result was “inactive”.

Take `CN1CCN(c2ccc([N+](=O)[O-])c3no[n+]([O-])c23)CC1`: the Potency entry was “inactive”.

Take `CNCC(O)c1ccc(O)cc1` (stereo not given): the Potency result was “inactive”.

On to `CC1=C(O)C(=O)C=C2C1=CC=C1[C@@]2(C)CC[C@@]2(C)[C@@H]3C[C@](C)(C(=O)O)CC[C@]3(C)CC[C@]12C`, for which the Potency is 5.9 µM (active).

Take `O=C1CCC[C@@H]2[C@H]3CCCN4CCC[C@@H](CN12)[C@@H]34`: the Potency entry was “inactive”.

For `CC(C)c1cccc(C(C)C)c1O`, the Potency result is “inactive”.

For `Cc1c(C(=O)Nc2cccc(C(F)(F)F)c2)cc(-c2ccccc2)n1CCCN1CCOCC1`, the Potency entry is “inactive”.

On to `C[C@H]([C@H](O)CCC(C)(C)O)[C@H]1CC[C@@]2(O)C3=CC(=O)[C@@H]4C[C@@H](O)[C@@H](O)C[C@]4(C)[C@@H]3CC[C@]12C`, for which the Potency result is “inactive”.

As to `CN(C)CCc1ccc(O)cc1`, the Potency entry is “inactive”.

`CN(C)[C@@H]1C(=O)C(C(N)=O)=C(O)[C@@]2(O)C(=O)C3=C(O)c4c(O)cccc4[C@@](C)(O)[C@H]3[C@H](O)[C@@H]12`: the Potency result is “inactive”.

In the case of `CCOC(=O)c1cncn1[C@H](C)c1ccccc1`, the Potency result is “inactive”.

As to `CC(=Cc1csc(C)n1)[C@@H]1C[C@H]2O[C@]2(C)CCC[C@H](C)[C@@H](O)[C@@H](C)C(=O)C(C)(C)[C@@H](O)CC(=O)O1`, the Potency result was “inactive”.

On to `Cc1[nH]nc2ccc(-c3cncc(OC[C@@H](N)Cc4c[nH]c5ccccc45)c3)cc12`, for which the Potency was 1.66 µM (active).

With `O=C(O)c1nn(Cc2ccc(Cl)cc2Cl)c2ccccc12`, the Potency result was “inactive”.

On to `CCN1C[C@]2(OC(=O)c3ccccc3NC(C)=O)CC[C@H](OC)[C@@]34[C@H]5CC6[C@@H](OC)C[C@](O)(C(C[C@@H]23)[C@@H]14)[C@@]5(O)[C@@H]6OC`, for which the Potency entry is “inactive”.

As to `CC(=O)O[C@@]12CO[C@H]1C[C@H](O)[C@@]1(C)C(=O)[C@H](O)C3=C(C)[C@@H](O)C[C@@](O)([C@@H](OC(=O)c4ccccc4)[C@@H]21)C3(C)C`, the Potency is 10.5 µM (active).

With `CC=C(C)C(=O)O[C@H]1C(C)=C2[C@@H]3OC(=O)[C@@](C)(O)[C@@]3(O)[C@@H](OC(=O)CCC)C[C@](C)(OC(C)=O)[C@@H]2[C@@H]1OC(=O)CCCCCCC`, the Potency was 0.118 µM (active).

For the compound `C[C@]12Cc3cn[nH]c3C[C@@H]1CC[C@@H]1[C@H]2CC[C@@]2(C)[C@H]1CC[C@]2(C)O`, the Potency result was “inactive”.

In the case of `O=C(NCC1CCOCC1)c1cnc(Nc2ccc(Cl)cc2Cl)nc1C(F)(F)F`, the Potency result was “inactive”.

In the case of `COc1ccc(CC2NCCc3cc(OC)c(OC)cc32)cc1OC` (stereo not given), the Potency result is “inactive”.

Take `Cn1c(CCCC(=O)O)nc2cc(N(CCCl)CCCl)ccc21`: the Potency result was “inactive”.

As to `O=C1C=CC[C@@H]2[C@H]3CCCN4CCC[C@@H](CN12)[C@@H]34`, the Potency result was “inactive”.

With `C#CCN(C)[C@H](C)Cc1ccccc1`, the Potency result is “inactive”.

For `C[C@@]12OC(=O)[C@]1([C@@H](O)[C@@H]1C=CCCC1)NC(=O)[C@H]2CCCl`, the Potency was 0.235 µM (active).

`CC[C@@H]1[C@@H](C)O[C@@](O)([C@@H](C)[C@H](O)[C@H](C)[C@H]2OC(=O)C=CC=C[C@@H](C)[C@@H]([C@@H](C)[C@@H](O)[C@H](C)[C@@]3(O)C[C@H](O[C@H]4C[C@H](O)[C@H](O)[C@H](C)O4)[C@H](CC)[C@@H](C)O3)OC(=O)C=CC=C[C@@H]2C)C[C@H]1O[C@H]1C[C@H](O)[C@H](O)[C@H](C)O1`: the Potency is 2.96 µM (active).

For `C[C@@H]1[C@@H](C(=O)C[C@H]2O[C@@H]3O[C@]4(C)CC[C@@H]5[C@H](C)CC[C@@H]([C@H]2C)[C@@]35OO4)O[C@@H]2O[C@]3(C)CC[C@H]4[C@H](C)CC[C@@H]1[C@@]24OO3`, the Potency was 23.5 µM (active).

On to `COc1ccc(C(=O)c2c(C)n(CCN3CCOCC3)c3cc(I)ccc23)cc1`, for which the Potency was 4.18 µM (active).

On to `CCCC[N+]1(C)[C@H]2CC(OC(=O)[C@H](CO)c3ccccc3)C[C@H]1[C@H]1O[C@H]12` (stereo not given in full), for which the Potency entry was “inactive”.

`CC(C)[C@H]1C(=O)N[C@H](CO)Cc2c[nH]c3cccc(c23)N1C`: the Potency entry is “inactive”.

Regarding `CN1CCN(C(=O)O[C@H]2c3nccnc3C(=O)N2c2ccc(Cl)cn2)CC1`, the Potency entry is “inactive”.

In the case of `CC[C@@H](C(N)=O)N1CCCC1=O`, the Potency result was “inactive”.

For `c1cc2c(cc1[C@H]1OC[C@H]3[C@H]1CO[C@H]3c1ccc3c(c1)OCO3)OCO2`, the Potency result is “inactive”.

Turning to `C[C@@H]1O[C@@H](O[C@@H]2C=C3CC[C@@H]4[C@@H](CC[C@]5(C)[C@H](c6ccc(=O)oc6)CC[C@@]45O)[C@@]3(C)CC2)[C@H](O)[C@H](O)[C@H]1O`, the Potency is 0.0209 µM (active).
